# Measurements published in PubChem BioAssay (EPA / NIEHS).
# Calls of active or inactive are those of the source. Rule for the calls: active = hit-call score of the fitted dose curve at least 0.9, where 1 is the maximum; inactive = score below 0.9.
# Key:
# [1] = CEETOX_H295R_11DCORT: CeeTox H295R High-throughput Steroidogenesis Assay for 11-Deoxycortisol (11DCORT) (AID 2283432); settings: actives raise or lower the signal
# Procedure, shortened: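 H295R cells; 10 uM forskolin prestim 48 h; compound in 0.1% DMSO 48 h; media extracted with MTBE; 11-deoxycortisol by LC-MS/MS, 7-point standard curve; gain/loss vs DMSO baseline; viability by MTT in same wells.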
# [2] = CEETOX_H295R_OHPREG: CeeTox H295R High-throughput Steroidogenesis Assay for OH-Pregnenolone (OHPREG) (AID 2283434); settings: actives raise or lower the signal
# Procedure, shortened: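 Human adrenal H295R cells were prestimulated 48 h with 10 uM forskolin, then exposed 48 h to chemical in 0.1% DMSO. Medium 17alpha-hydroxypregnenolone was quantified by HPLC-MS/MS after MTBE extraction; bidirectional fitting versus DMSO baseline.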
# [3] = CEETOX_H295R_OHPROG: CeeTox H295R High-throughput Steroidogenesis Assay for OH-Progesterone (OHPROG) (AID 2283435); settings: actives raise or lower the signal
# Procedure, shortened: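 H295R, 10 uM forskolin prestim 48 h; cmpd in 0.1% DMSO 48 h; medium MTBE-extracted, HPLC-MS/MS for OH-progesterone; 7-pt std curve; bidirectional fit vs DMSO; MTT viability, chemicals diluted until viability >/=70%.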
# [4] = CEETOX_H295R_CORTIC: CeeTox H295R High-throughput Steroidogenesis Assay for Corticosterone (CORTIC) (AID 2283437); settings: actives raise or lower the signal;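 note: corticosterone secreted into medium quantified by mass spectrometry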
# Procedure, shortened: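 H295R cells were prestimulated 48 h with 10 uM forskolin, then exposed 48 h to test chemical in 0.1% DMSO. Medium corticosterone was MTBE-extracted and quantified by HPLC-MS/MS; bidirectional fit versus DMSO baseline.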
# [5] = CEETOX_H295R_CORTISOL: CeeTox H295R High-throughput Steroidogenesis Assay for Cortisol (AID 2283438); settings: actives raise or lower the signal;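 note: cortisol secreted into medium quantified by LC-MS/MS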
# Procedure, shortened: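 Forskolin 10 uM 48 h prestim → test cmpd in DMSO (0.1% final) 48 h → medium MTBE-extracted → LC-MS/MS cortisol vs 7-pt std curve. Gain/loss of signal fitted vs DMSO. MTT viability in same wells.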
# [6] = CEETOX_H295R_DOC: CeeTox H295R High-throughput Steroidogenesis Assay for DOC (AID 2283439); settings: actives raise or lower the signal
# Procedure, shortened: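 Readout: 11-deoxycorticosterone in culture medium by reverse-phase C18 HPLC with ESI+ tandem MS after MTBE extraction. Cells: H295R, forskolin-primed (10 uM, 48 h), chemical-treated 48 h; DMSO 0.1% final. Activity fitted bidirectionally versus DMSO.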
# [7] = read-out: Fatty acid synthase (Homo sapiens) (UniProt P49327); experiment: LTEA_HepaRG_FASN: Life Technologies and Expression Analysis (LTEA) Assay for Fatty Acid Synthase (FASN) using HepaRG (AID 2283448); settings: mRNA level, 48 h; actives raise or lower the signal
# Procedure, shortened: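 FASN expression changes, up or down relative to 0.5% DMSO, were measured by qRT-PCR in human HepaRG cells after 48 h treatment with chemicals at eight concentrations (half-log steps from 100 uM).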
# [8] = read-out: Cyclin D2 (CCND2), CCND2 (gene 894); experiment: LTEA_HepaRG_CCND2: Life Technologies and Expression Analysis (LTEA) Assay for Cyclin D2 (CCND2) using HepaRG (AID 2283449); settings: mRNA level, 48 h; actives raise or lower the signal;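 note: CCND2 transcript measured by TaqMan qRT-PCR and normalised to three housekeeping genes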
# Procedure, shortened: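 Differentiated human HepaRG cells were exposed for 48 h in serum-free induction medium to eight half-log concentrations topping at 100 uM (0.5% DMSO vehicle). CCND2 mRNA was quantified by TaqMan qRT-PCR, normalised to ACTB, GAPDH and POLR2A, and fitted bidirectionally against DMSO.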
# [9] = read-out: Cyclin Dependent Kinase Inhibitor 1A (CDKN1A), CDKN1A (gene 1026); experiment: LTEA_HepaRG_CDKN1A: Life Technologies and Expression Analysis (LTEA) Assay for Cyclin Dependent Kinase Inhibitor 1A (CDKN1A) using HepaRG (AID 2283450); settings: mRNA level, 48 h; actives raise or lower the signal
# Procedure, shortened: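 HepaRG, 48 h dosing, 8-pt half-log series from 100 uM top, 0.5% DMSO vehicle, duplicates. Readout: TaqMan qRT-PCR of CDKN1A transcript, housekeeping-normalized (ACTB, GAPDH, POLR2A). Up/down curve fit relative to DMSO.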
# [10] = read-out: Cyclin D1 (CCND1), CCND1 (gene 595); experiment: LTEA_HepaRG_CCND1: Life Technologies and Expression Analysis (LTEA) Assay for Cyclin D1 (CCND1) using HepaRG (AID 2283451); settings: mRNA level, 48 h; actives raise or lower the signal;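 for AC50: TaqMan qRT-PCR transcript level normalised to ACTB GAPDH and POLR2A housekeeping genes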
# Procedure, shortened: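 qRT-PCR (Fluidigm 96.96 array) read-out of transcript level, housekeeping-normalized (ACTB/GAPDH/POLR2A). HepaRG cells, 48 h chemical exposure, 8-point half-log series from 100 uM, 0.5% DMSO vehicle; gain or loss relative to DMSO baseline.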
# [11] = read-out: catalase (CAT), CAT (gene 847); experiment: LTEA_HepaRG_CAT: Life Technologies and Expression Analysis (LTEA) Assay for catalase (CAT) using HepaRG (AID 2283452); settings: mRNA level, 48 h; actives raise or lower the signal
# Procedure, shortened: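 Differentiated HepaRG cells in serum-free induction medium were dosed 48 h in duplicate, eight half-log concentrations from 100 uM in 0.5% DMSO. Transcript measured by TaqMan qRT-PCR, normalised to ACTB/GAPDH/POLR2A, fitted bidirectionally against DMSO.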
# [12] = read-out: flavin-containing dimethylaniline monooxygenases 3 (FMO3), FMO3 (gene 2328); experiment: LTEA_HepaRG_FMO3: Life Technologies and Expression Analysis (LTEA) Assay for flavin-containing dimethylaniline monooxygenases 3 (FMO3) using HepaRG (AID 2283453); settings: mRNA level, 48 h; actives raise or lower the signal
# Procedure, shortened: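 Differentiated HepaRG cells in serum-free induction medium, exposed 48 h in duplicate to 8 half-log concentrations up to 100 uM in 0.5% DMSO. FMO3 mRNA by qRT-PCR, normalized to ACTB, GAPDH, POLR2A; bidirectional fit vs DMSO.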
# [13] = read-out: Cytochrome P450 (CYP1A1), CYP1A1 (gene 1543); experiment: LTEA_HepaRG_CYP1A1: Life Technologies and Expression Analysis (LTEA) Assay for Cytochrome P450 (CYP1A1) using HepaRG (AID 2283454); settings: mRNA level, 48 h; actives raise or lower the signal
# Procedure, shortened: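 qRT-PCR read-out: CYP1A1 transcript normalized to three housekeeping genes, fitted bidirectionally against 0.5% DMSO vehicle baseline. Human HepaRG cells, 48 h chemical exposure, 8-point half-log series topping at 100 uM.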
# [14] = read-out: CFLAR gene, CFLAR (gene 8837); experiment: LTEA_HepaRG_CFLAR: Life Technologies and Expression Analysis (LTEA) Assay for CFLAR gene using HepaRG (AID 2283455); settings: mRNA level, 48 h; actives raise or lower the signal
# Procedure, shortened: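 HepaRG cells were plated for 48 h, switched to serum-free induction medium, then exposed in duplicate for 48 h to 8 concentrations (top 100 uM, half-log steps, 0.5% DMSO). CFLAR mRNA was measured by qRT-PCR, normalized to ACTB, GAPDH and POLR2A.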
# [15] = read-out: Forkhead box O1 (FOXO1), FOXO1 (gene 2308); experiment: LTEA_HepaRG_FOXO1: Life Technologies and Expression Analysis (LTEA) Assay for Forkhead box O1 (FOXO1) using HepaRG (AID 2283456); settings: mRNA level, 48 h; actives raise or lower the signal
# Procedure, shortened: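 Differentiated human HepaRG cells in serum-free induction medium were exposed in duplicate for 48 h to eight half-log concentrations (top 100 uM, 0.5% DMSO). FOXO1 mRNA was measured by TaqMan qRT-PCR, normalised to ACTB, GAPDH and POLR2A, and fitted bidirectionally against DMSO.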
# [16] = read-out: growth arrest and DNA damage 45 (GADD45A), GADD45A (gene 1647); experiment: LTEA_HepaRG_GADD45A: Life Technologies and Expression Analysis (LTEA) Assay for growth arrest and DNA damage 45 (GADD45A) using HepaRG (AID 2283458); settings: mRNA level, 48 h; actives raise or lower the signal
# Procedure, shortened: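 Cells plated and cultured 48 h, switched to serum-free induction medium, then dosed for 48 h (100 uM top, half-log dilutions, 0.5% DMSO). RNA was isolated and transcript measured by Fluidigm qRT-PCR.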
# [17] = CEETOX_H295R_ESTRADIOL: CeeTox H295R High-throughput Steroidogenesis Assay for Estradiol (AID 2283440); settings: actives raise or lower the signal;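 note: estradiol secreted into medium quantified by LC-MS/MS after dansyl derivatisation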
# Procedure, shortened: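 H295R, 48 h forskolin (10 uM) prestim → 48 h compound, 0.1% DMSO final. Estradiol in medium: MTBE extraction, dansyl chloride derivatization, LC-MS/MS. Fit bidirectional vs DMSO baseline; MTT viability in same wells.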
# [18] = CEETOX_H295R_ESTRONE: CeeTox H295R High-throughput Steroidogenesis Assay for Estrone (AID 2283441); settings: actives raise or lower the signal;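 note: estrone secreted into medium measured by LC-MS/MS after dansyl derivatization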
# Procedure, shortened: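 H295R cells prestimulated 48 h with 10 uM forskolin, then exposed 48 h to chemicals in 0.1% DMSO final; estrone in medium extracted with MTBE, dansyl-derivatized, quantified by HPLC-MS/MS; bidirectional fitting versus DMSO, viability by MTT.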
# Chain of Fatty acid synthase (Homo sapiens) (P49327 whole entry, looked up): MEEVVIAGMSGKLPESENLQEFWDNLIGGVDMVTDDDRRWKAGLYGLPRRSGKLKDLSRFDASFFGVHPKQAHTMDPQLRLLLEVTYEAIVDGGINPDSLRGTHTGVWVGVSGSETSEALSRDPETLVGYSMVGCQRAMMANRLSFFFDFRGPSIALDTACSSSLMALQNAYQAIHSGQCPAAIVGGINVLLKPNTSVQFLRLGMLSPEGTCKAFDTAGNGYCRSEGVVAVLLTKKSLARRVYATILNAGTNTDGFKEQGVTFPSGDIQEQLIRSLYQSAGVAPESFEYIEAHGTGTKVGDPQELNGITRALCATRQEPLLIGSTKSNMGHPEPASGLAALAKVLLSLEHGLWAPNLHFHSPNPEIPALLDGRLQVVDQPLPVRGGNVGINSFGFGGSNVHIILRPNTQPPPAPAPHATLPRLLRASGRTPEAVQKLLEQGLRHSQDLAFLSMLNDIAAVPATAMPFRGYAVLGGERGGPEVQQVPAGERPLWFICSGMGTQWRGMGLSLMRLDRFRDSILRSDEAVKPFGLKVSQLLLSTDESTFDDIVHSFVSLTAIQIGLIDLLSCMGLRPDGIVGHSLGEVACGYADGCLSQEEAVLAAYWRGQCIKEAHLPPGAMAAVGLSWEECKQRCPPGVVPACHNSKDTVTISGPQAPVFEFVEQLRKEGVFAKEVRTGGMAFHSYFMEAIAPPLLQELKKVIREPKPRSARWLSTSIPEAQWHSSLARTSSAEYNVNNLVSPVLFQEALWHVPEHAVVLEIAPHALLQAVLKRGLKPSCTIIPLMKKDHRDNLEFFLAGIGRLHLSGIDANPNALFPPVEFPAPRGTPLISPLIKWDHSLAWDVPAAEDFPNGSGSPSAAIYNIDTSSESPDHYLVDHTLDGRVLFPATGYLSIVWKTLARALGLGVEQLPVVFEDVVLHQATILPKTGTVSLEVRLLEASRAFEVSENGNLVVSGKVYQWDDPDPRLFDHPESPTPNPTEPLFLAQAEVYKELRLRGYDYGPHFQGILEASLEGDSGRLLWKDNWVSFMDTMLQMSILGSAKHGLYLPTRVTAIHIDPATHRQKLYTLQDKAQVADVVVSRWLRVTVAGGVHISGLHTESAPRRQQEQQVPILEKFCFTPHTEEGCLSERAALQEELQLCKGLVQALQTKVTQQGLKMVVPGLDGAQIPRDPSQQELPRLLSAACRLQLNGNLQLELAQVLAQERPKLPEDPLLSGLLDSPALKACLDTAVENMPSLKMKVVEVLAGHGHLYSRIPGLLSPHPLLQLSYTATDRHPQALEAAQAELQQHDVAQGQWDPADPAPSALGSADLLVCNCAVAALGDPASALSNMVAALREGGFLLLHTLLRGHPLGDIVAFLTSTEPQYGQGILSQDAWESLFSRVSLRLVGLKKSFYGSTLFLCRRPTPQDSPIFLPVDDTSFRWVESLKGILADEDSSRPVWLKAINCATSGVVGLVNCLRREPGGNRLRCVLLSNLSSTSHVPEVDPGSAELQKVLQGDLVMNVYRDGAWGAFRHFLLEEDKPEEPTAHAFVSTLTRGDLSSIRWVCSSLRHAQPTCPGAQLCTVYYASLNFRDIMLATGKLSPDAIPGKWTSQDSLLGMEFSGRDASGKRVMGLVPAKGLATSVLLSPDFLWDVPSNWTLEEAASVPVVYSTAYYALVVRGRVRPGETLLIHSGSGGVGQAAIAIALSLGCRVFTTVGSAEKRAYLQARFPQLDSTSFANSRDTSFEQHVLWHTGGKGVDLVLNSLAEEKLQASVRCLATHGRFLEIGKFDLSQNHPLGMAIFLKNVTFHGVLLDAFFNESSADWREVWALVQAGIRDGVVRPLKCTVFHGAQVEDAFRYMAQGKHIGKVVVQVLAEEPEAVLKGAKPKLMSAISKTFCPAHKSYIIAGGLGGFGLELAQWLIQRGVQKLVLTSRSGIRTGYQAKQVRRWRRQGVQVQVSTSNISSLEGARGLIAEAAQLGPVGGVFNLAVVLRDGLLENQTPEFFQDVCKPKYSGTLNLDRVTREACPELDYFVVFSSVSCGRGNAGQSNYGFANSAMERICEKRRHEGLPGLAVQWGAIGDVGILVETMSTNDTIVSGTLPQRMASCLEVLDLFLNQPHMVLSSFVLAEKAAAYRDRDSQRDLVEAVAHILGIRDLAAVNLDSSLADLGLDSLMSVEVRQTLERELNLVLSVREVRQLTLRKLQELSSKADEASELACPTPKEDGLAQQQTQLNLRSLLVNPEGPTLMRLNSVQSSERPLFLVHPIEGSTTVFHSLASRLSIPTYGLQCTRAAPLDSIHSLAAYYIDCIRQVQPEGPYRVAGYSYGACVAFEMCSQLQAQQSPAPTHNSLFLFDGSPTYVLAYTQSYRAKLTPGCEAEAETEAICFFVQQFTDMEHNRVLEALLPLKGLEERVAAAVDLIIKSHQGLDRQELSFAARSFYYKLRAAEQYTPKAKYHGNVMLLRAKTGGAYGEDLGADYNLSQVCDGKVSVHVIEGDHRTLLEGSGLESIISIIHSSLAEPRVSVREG
structure (smiles),measurement,setting,value
C[C@]12CC[C@@H]3c4ccc(O)cc4CC[C@H]3[C@@H]1C[C@@H](O)[C@@H]2O,outcome,[1],inactive
same,AC50,[2],31.8 µM (active)
same,outcome,[3],inactive
same,outcome,[4],inactive
same,outcome,[5],inactive
same,AC50,[6],25.8 µM (active)
COc1cccc(O)c1,outcome,[1],inactive
same,outcome,[2],inactive
same,outcome,[3],inactive
same,outcome,[4],inactive
same,outcome,[5],inactive
same,outcome,[6],inactive
CN(Cc1cnc2nc(N)nc(N)c2n1)c1ccc(C(=O)N[C@@H](CCC(=O)O)C(=O)O)cc1,AC50,[7],3.33 µM (active)
same,outcome,[8],inactive
same,outcome,[9],inactive
same,outcome,[10],inactive
same,outcome,[11],inactive
same,outcome,[12],inactive
same,outcome,[13],inactive
same,outcome,[14],inactive
same,outcome,[15],inactive
same,outcome,[16],inactive
Clc1ccc(Nc2nnc(Cc3ccncc3)c3ccccc23)cc1,outcome,[1],inactive
same,outcome,[2],inactive
same,outcome,[3],inactive
same,AC50,[4],2.38 µM (active)
same,AC50,[5],3.2 µM (active)
same,outcome,[6],inactive
same,AC50,[17],2.39 µM (active)
same,AC50,[18],4.2 µM (active)
CCCCc1oc2ccccc2c1C(=O)c1cc(I)c(OCCN(CC)CC)c(I)c1,AC50,[7],9.27 µM (active)
same,outcome,[8],inactive
same,AC50,[9],68.3 µM (active)
same,outcome,[10],inactive
same,AC50,[11],37.8 µM (active)
same,AC50,[12],48.6 µM (active)
same,AC50,[14],62.4 µM (active)
same,outcome,[15],inactive
same,AC50,[16],59.1 µM (active)
N=C(N)c1ccc(OCCCCCOc2ccc(C(=N)N)cc2)cc1,outcome,[8],inactive
same,AC50,[9],10.1 µM (active)
same,outcome,[10],inactive
same,AC50,[11],6.7 µM (active)
same,AC50,[12],6.68 µM (active)
same,outcome,[13],inactive
same,AC50,[14],30.5 µM (active)
same,AC50,[15],43.8 µM (active)
same,AC50,[16],4.21 µM (active)
Cc1[nH]nc2c1N=C(c1ccccc1Cl)c1cc([N+](=O)[O-])ccc1N2,AC50,[7],7.35 µM (active)
same,outcome,[8],inactive
same,outcome,[9],inactive
same,AC50,[10],1.22 µM (active)
same,AC50,[11],16.1 µM (active)
same,AC50,[12],9.1 µM (active)
same,AC50,[13],81.8 µM (active)
same,AC50,[14],12.9 µM (active)
same,AC50,[15],5.4 µM (active)
same,AC50,[16],88.8 µM (active)
O=C(c1ccccc1)c1ccccc1,outcome,[7],inactive
same,outcome,[8],inactive
same,outcome,[9],inactive
same,outcome,[10],inactive
same,outcome,[11],inactive
same,outcome,[12],inactive
same,outcome,[14],inactive
same,outcome,[15],inactive
same,outcome,[16],inactive
